Among the targets are RELARELA (p65 homodimer) (Homo sapiens, UniProt Q04206 1-307); p50p50 homodimer (Homo sapiens, UniProt P19838 7-356); RELB subunit;p50 subunit (Homo sapiens;Homo sapiens, UniProt Q01201;P19838 120-401;7-356).
What all share (assay): protein binding microarray; high values mean tight binding
Details in all cases: dsDNA, one strand shown

A further experiment concerns the target T1, p52p52 homodimer (Homo sapiens, UniProt Q00653 4-332).
T1 sequence: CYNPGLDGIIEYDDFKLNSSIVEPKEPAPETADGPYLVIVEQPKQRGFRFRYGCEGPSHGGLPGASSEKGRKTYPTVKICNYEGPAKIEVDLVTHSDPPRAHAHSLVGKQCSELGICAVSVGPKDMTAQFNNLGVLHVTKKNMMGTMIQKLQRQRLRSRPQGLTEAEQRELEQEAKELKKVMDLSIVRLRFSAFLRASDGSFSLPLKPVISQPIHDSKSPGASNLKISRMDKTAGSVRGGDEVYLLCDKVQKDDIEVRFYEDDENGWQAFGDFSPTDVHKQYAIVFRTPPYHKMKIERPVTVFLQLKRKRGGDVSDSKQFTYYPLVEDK

The target of experiment [1] is RELA (p65) subunit of heterodimer;p50 subunit (Homo sapiens;Homo sapiens, UniProt Q04206;P19838 1-307;7-356).
Experiment [2] has as its target RELA (p65) subunit of heterodimer;p52 subunit (Homo sapiens;Homo sapiens, UniProt Q04206;Q00653 1-307;4-332).
In a further experiment the target is T2, RELB subunit;p52 subunit (Homo sapiens;Homo sapiens, UniProt Q01201;Q00653 120-401;4-332).
T2 sequence 1: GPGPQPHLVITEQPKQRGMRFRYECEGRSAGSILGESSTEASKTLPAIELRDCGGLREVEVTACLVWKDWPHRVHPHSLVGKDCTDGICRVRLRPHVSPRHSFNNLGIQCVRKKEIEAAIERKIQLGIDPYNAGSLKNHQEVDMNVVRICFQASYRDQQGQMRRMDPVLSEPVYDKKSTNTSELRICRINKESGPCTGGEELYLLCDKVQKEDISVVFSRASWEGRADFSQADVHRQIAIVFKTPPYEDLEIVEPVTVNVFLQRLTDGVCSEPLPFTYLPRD
T2 sequence 2: T1 sequence

Experiment [3] deals with C-Rel subunit;p50 subunit (Homo sapiens;Homo sapiens, UniProt Q04864;P19838 1-285;7-356).
Experiment [4] addresses T3, C-Rel subunit;p52 subunit (Homo sapiens;Homo sapiens, UniProt Q04864;Q00653 1-285;4-332).
T3 sequence 1: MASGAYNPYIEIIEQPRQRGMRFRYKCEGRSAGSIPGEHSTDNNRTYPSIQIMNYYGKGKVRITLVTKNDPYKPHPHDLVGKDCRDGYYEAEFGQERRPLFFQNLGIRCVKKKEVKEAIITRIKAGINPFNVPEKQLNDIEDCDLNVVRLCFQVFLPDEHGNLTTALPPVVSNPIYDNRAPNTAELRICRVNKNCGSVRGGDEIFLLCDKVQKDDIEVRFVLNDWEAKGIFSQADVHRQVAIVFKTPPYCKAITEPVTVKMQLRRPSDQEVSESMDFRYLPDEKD
T3 sequence 2: T1 sequence

Chain of p50p50 homodimer (P19838 7-356): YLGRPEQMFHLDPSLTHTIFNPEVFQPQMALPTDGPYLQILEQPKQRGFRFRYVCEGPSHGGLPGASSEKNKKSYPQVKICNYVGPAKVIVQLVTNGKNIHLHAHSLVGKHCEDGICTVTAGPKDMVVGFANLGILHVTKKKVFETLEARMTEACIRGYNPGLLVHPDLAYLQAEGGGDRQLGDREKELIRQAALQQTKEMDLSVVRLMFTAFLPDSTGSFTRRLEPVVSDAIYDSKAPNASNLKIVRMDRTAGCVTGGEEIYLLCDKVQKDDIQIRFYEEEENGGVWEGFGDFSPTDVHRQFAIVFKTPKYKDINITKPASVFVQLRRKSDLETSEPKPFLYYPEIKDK
Chain of RELA (p65) subunit of heterodimer;p50 subunit (Q04206 1-307, chain 1 of 2): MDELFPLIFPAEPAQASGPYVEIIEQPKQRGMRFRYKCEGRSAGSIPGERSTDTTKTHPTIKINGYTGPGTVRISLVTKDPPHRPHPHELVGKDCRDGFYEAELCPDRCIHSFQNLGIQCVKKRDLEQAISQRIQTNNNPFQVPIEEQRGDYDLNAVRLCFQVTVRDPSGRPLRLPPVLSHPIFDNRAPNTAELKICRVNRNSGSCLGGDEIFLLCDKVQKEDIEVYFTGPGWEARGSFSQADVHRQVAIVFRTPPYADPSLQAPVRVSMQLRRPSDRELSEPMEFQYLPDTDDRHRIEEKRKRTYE
Chain of RELA (p65) subunit of heterodimer;p50 subunit (P19838 7-356, chain 2 of 2): as the sequence (P19838 7-356) above
Chain of RELARELA (p65 homodimer) (Q04206 1-307): as the sequence (Q04206 1-307, chain 1 of 2) above

AAAATCGCCCT: the binding signal was -0.445 z-score in the experiment with RELARELA (p65 homodimer); -0.836 z-score with p50p50 homodimer; -0.395 z-score with p52p52 homodimer; -0.458 z-score in experiment [1]; -0.504 z-score in [2]; -0.55 z-score with RELB subunit;p50 subunit. The figures for the binding signal (with RELB subunit;p52 subunit; in [3]; in experiment [4]) were -0.442 z-score, -0.504 z-score and -0.384 z-score, respectively.

Regarding AAGGACGCCCT, the binding signal in the experiment with RELARELA (p65 homodimer) is -0.995 z-score; with p50p50 homodimer, -2.2 z-score; with p52p52 homodimer, -0.8 z-score; in [1], -0.915 z-score; in experiment [2], -0.945 z-score; with RELB subunit;p50 subunit, -1.1 z-score. Moreover, the results for the binding signal (with RELB subunit;p52 subunit; in [3]; in experiment [4]) were -0.803 z-score, -1.23 z-score and -0.928 z-score, respectively.

In the case of CAGATACTCCC, the binding signal with RELARELA (p65 homodimer) was -0.1 z-score; in the experiment with p50p50 homodimer, -0.181 z-score; with p52p52 homodimer, -0.309 z-score; in experiment [1] it was -0.154 z-score; in experiment [2], -0.498 z-score; in the experiment with RELB subunit;p50 subunit, -0.145 z-score. Moreover, the binding signal is -0.637 z-score with RELB subunit;p52 subunit, -0.312 z-score in experiment [3] and -0.374 z-score in experiment [4].

In the case of AAAGACGCCCC, the binding signal with RELARELA (p65 homodimer) was -0.195 z-score; in the experiment with p50p50 homodimer, 0.408 z-score; in the experiment with p52p52 homodimer it was 0.153 z-score; in [1] it was 0.135 z-score; in [2], 0.105 z-score; with RELB subunit;p50 subunit it was 0.331 z-score. The binding signal in the experiment with RELB subunit;p52 subunit was 0.432 z-score; in experiment [3], 0.326 z-score; in [4], -0.126 z-score.

Turning to AAGTGGCCCCC, the binding signal was -0.634 z-score with RELARELA (p65 homodimer); 0.242 z-score in the experiment with p50p50 homodimer; -0.0278 z-score with p52p52 homodimer; -0.101 z-score in [1]; 0.0039 z-score in [2]; 0.173 z-score with RELB subunit;p50 subunit. Besides, the binding signal stood at 0.29 z-score with RELB subunit;p52 subunit, 0.101 z-score in experiment [3] and 0.0509 z-score in [4].

On to CGATTGACCCC, for which the binding signal was -0.827 z-score with RELARELA (p65 homodimer); -0.753 z-score with p50p50 homodimer; -0.367 z-score in the experiment with p52p52 homodimer; -0.579 z-score in experiment [1]; -0.288 z-score in experiment [2]; -0.398 z-score with RELB subunit;p50 subunit. The binding signal with RELB subunit;p52 subunit was -0.411 z-score; in [3], -0.541 z-score; in experiment [4], -0.184 z-score.

As to AAGGACTCCCC, the binding signal with RELARELA (p65 homodimer) is 0.78 z-score; in the experiment with p50p50 homodimer, 0.758 z-score; with p52p52 homodimer it was 0.493 z-score; in experiment [1] it was 0.844 z-score; in [2], 0.665 z-score; in the experiment with RELB subunit;p50 subunit, 0.692 z-score. Besides, the binding signal with RELB subunit;p52 subunit is 0.442 z-score; in [3], 0.76 z-score; in experiment [4], 0.388 z-score.

As to GGATAGACCCC, the binding signal with RELARELA (p65 homodimer) is -0.296 z-score; with p50p50 homodimer, -0.324 z-score; with p52p52 homodimer, -0.227 z-score; in experiment [1], -0.111 z-score; in experiment [2], -0.128 z-score; in the experiment with RELB subunit;p50 subunit, -0.398 z-score. Moreover, the binding signal with RELB subunit;p52 subunit was 0.071 z-score; in experiment [3], -0.41 z-score; in experiment [4], -0.251 z-score.

Turning to CGAAGCTTCCC, the binding signal with RELARELA (p65 homodimer) is 0.142 z-score; with p50p50 homodimer it was -0.668 z-score; with p52p52 homodimer it was -0.466 z-score; in experiment [1], -0.322 z-score; in [2], -0.568 z-score; with RELB subunit;p50 subunit, -0.617 z-score. Also, the binding signal with RELB subunit;p52 subunit was -0.463 z-score; in [3] it was -0.253 z-score; in [4], -0.652 z-score.

CGAAGACTCCC: the binding signal with RELARELA (p65 homodimer) is -0.527 z-score; with p50p50 homodimer it was -0.307 z-score; with p52p52 homodimer, -0.407 z-score; in [1], -0.172 z-score; in experiment [2], -0.618 z-score; with RELB subunit;p50 subunit, -0.262 z-score. Moreover, the binding signal in the experiment with RELB subunit;p52 subunit is -0.747 z-score; in [3] it was -0.657 z-score; in experiment [4] it was -0.571 z-score.

As for CAGATAGCCCT, the binding signal in the experiment with RELARELA (p65 homodimer) is -0.575 z-score; with p50p50 homodimer it was -1.02 z-score; with p52p52 homodimer, -0.544 z-score; in experiment [1] it was -0.662 z-score; in [2] it was -0.763 z-score; with RELB subunit;p50 subunit, -0.804 z-score. Moreover, the results for the binding signal (with RELB subunit;p52 subunit; in experiment [3]; in experiment [4]) were -0.675 z-score, -1.23 z-score and -0.828 z-score, respectively.

On to AAAGTCGTCCT, for which the binding signal with RELARELA (p65 homodimer) is -0.192 z-score; with p50p50 homodimer, -1.25 z-score; with p52p52 homodimer, -0.599 z-score; in experiment [1], -1.25 z-score; in experiment [2], -0.839 z-score; in the experiment with RELB subunit;p50 subunit, -0.89 z-score. Also, the results for the binding signal (in the experiment with RELB subunit;p52 subunit; in experiment [3]; in [4]) were -0.666 z-score, -1.18 z-score and -0.704 z-score, respectively.

CAGAAAATCCC: the binding signal was found to be 1.82 z-score with RELARELA (p65 homodimer); 0.978 z-score with p50p50 homodimer; 1.18 z-score in the experiment with p52p52 homodimer; 0.992 z-score in experiment [1]; 1.13 z-score in experiment [2]; 0.966 z-score with RELB subunit;p50 subunit. Also, the binding signal in the experiment with RELB subunit;p52 subunit was determined as 1.04 z-score; in experiment [3], 0.902 z-score; in experiment [4] it was 1.19 z-score.

On to GGGGTCGCCCC, for which the binding signal in the experiment with RELARELA (p65 homodimer) came to 0.508 z-score; with p50p50 homodimer, 0.472 z-score; with p52p52 homodimer, 2.74 z-score; in experiment [1], 1.36 z-score; in [2] it was 2.18 z-score; with RELB subunit;p50 subunit it was 1.44 z-score. The binding signal is 1.61 z-score with RELB subunit;p52 subunit, 0.866 z-score in experiment [3] and 1.5 z-score in experiment [4].

Consider AAAGGGTTCCT, for which the binding signal in the experiment with RELARELA (p65 homodimer) was -0.817 z-score; with p50p50 homodimer, -1.23 z-score; with p52p52 homodimer it was -0.468 z-score; in experiment [1] it was -0.866 z-score; in [2], -0.749 z-score; with RELB subunit;p50 subunit, -1.03 z-score. In addition, the binding signal was -0.714 z-score with RELB subunit;p52 subunit, -0.957 z-score in experiment [3] and -0.558 z-score in experiment [4].

The values above are taken from article PMC3218832.
